Source: the supplement of paper PMC11150407
Out of some 3,000 compounds screened, about 45 (2%) showed an effect of 50% or more. The sample holds strong results, similar compounds and a random draw of the others, so the mix is not that of the screen.

These compounds were tested on MOLM1 and UCSD/AML1 (averaged) (assay: cell viability relative to DMSO control (POC); higher = less growth inhibition). Conditions: 1 µM; 72 h.
Protocol: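 Primary viability screen in the 3q26 EVI1-high AML cell lines MOLM1 and UCSD/AML1, compounds at 1 uM for 72 h. ATP CellTiter-Glo read-out given as percent viable over DMSO control (POC), averaged over duplicates. This mapping covers the TimTec NDL-3000 natural derivative library, whose compounds are identified by TimTec catalogue codes (ST...).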

Row | SMILES | cell viability
1 | COc1ccc(/C=C/C(=O)c2ccccc2)cc1COc1ccc([N+](=O)[O-])cc1 | 101%
2 | Cc1cc2oc(=O)cc(O)c2cc1C | 95.7%
3 | O=C(O)c1cccc(Nc2nc(-c3ccc(Cl)cc3)nc3ccccc23)c1 | 90%
4 | Cc1ccc2occc(=O)c2c1 | 100%
5 | CC(C)COc1ccc(C(=O)N/C(=C\c2ccccc2)C(=O)NCCNC(=O)/C(=C\c2ccccc2)NC(=O)c2ccc(OCC(C)C)cc2)cc1 | 103%
6 | O=C(/C=C/c1ccc(Cl)cc1Cl)c1cccc2ccccc12 | 95.1%
7 | O=C(Cn1c(=O)cc(C(=O)N2CCc3ccccc3C2)c2ccccc21)Nc1ccc(Cl)cc1 | 105%
8 | O=C1CC(n2nnnc2-c2ccccc2Cl)C2COC1O2 (configuration not stated) | 64.4%
9 | O=C(O)c1ccc2[nH]c3c(c2c1)CCCC3 | 95.7%
10 | CC(C)c1ccc(NC(=O)Cn2c(=O)cc(C(=O)N3CCc4ccccc4C3)c3ccccc32)cc1 | 97.1%
11 | COc1ccc(/C=C/C(=O)O)cc1COc1ccccc1 | 101%
12 | CC(=O)c1nc2ccccc2n1CC(=O)NCCOc1ccccc1 | 98.2%
13 | COc1cc(OC)cc(C(=O)Nc2cc(OC)cc(S(=O)(=O)c3ccc(Cl)cc3)c2)c1 | 92.8%
14 | CCOc1ccc(/C=C2/Oc3ccc(C(=O)OC)cc3C2=O)cc1OCC | 96.6%
15 | O=C(/C=C/c1ccc(Cl)cc1Cl)c1ccc(Br)cc1 | 108%
16 | COC(=O)C1=C(C)NC2=C(C(=O)CC(c3ccc(OC)c(OC)c3)C2)C1c1cc(OC)c(OC)c(OC)c1 (configuration not stated) | 101%
17 | COc1cccc(C=Nc2ccc3cc4ccc(N=Cc5cccc(OC)c5O)cc4nc3c2)c1O | 2.39%
18 | CCOc1cc(/C=C2\Oc3ccc(C(=O)OC)cc3C2=O)ccc1O | 16.8%
19 | O=C(/C=C/c1cccc(NC(=O)c2ccc(Br)cc2)c1)c1cccc(NC(=O)c2ccc(Br)cc2)c1 | 1.83%

Row | SMILES | cell viability
20 | Cc1ccc2oc(-c3ccc(Cl)cc3)cc(=O)c2c1 | 85.9%
21 | COc1ccc(-c2cc(=O)c3cc(O)ccc3o2)cc1 | 71.1%
22 | CCOc1ccccc1C1CCCC2(O)CCN(CC(=O)NCc3ccco3)CC12 (configuration not stated) | 99.5%
23 | Cc1ccc(-n2c(SCc3ccccc3F)nc3c(=O)[nH]cnc32)cc1 | 95.2%
24 | CCOC(=O)N1CCc2[nH]c3ccc(Cl)cc3c2C1 | 89.6%
25 | COc1cc(C(=O)Oc2ccccc2)cc(OC)c1OC | 108%
26 | COc1cc(C(=O)NCc2ccc3c(c2)OCO3)c(Br)c(OC)c1OC | 105%
27 | Cc1ccc2c(CN3CCN(C(=O)OC(C)(C)C)CC3)cc(=O)oc2c1 | 14.9%
28 | Cc1ccc(-n2c(SCc3cccc(Cl)c3)nc3c(=O)[nH]cnc32)cc1 | 114%
29 | CCOc1ccc2oc(=O)cc(CN3CCN(CC(=O)Nc4cc(F)ccc4F)CC3)c2c1 | 98.5%
30 | COc1ccc(C(=O)Nc2ccc3ncn(C)c3c2)cc1OC | 101%
31 | COc1cc(C(=O)Nc2ccccc2C(=O)Nc2ccccc2)cc(OC)c1OC | 36%
32 | COc1cc(O)c(C(=O)/C=C/c2ccco2)c(OC)c1 | 112%
33 | COc1cc(C(=O)Nc2ccccc2C(=O)NCc2ccccc2)cc(OC)c1OC | 85.2%
34 | COc1cc(C(=O)N2c3ccccc3CC2C)cc(OC)c1OC (configuration not stated) | 91.9%
35 | COc1ccc(C=O)cc1COc1ccc2c(c1)CCC2 | 47.2%
36 | CCN(CC)c1ccc2[nH]c3c(C(N)=O)cc(=O)c(=O)c=3oc2c1 | 3.99%
37 | COc1cc(C(=O)Nc2ccc(C(=O)NCc3ccccc3)cc2)cc(OC)c1OC | 87%
